The whole screen tested about 310,000 compounds, of which about 14,000 (4.5%) showed an effect of 50% or more. The effect is printed as a negative number. This excerpt belongs to a sample that is enriched for strong results.
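Further: peak tail current of the secondary pulse compared with the same well before compound.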

The target of the experiment is human ether-à-go-go-related gene (hERG) potassium channel (human, UniProt Q12809). Put plainly: primary screen, population patch clamp on CHO cells stably expressing hERG; higher = less effect of the substance.
Sequence of human ether-à-go-go-related gene (hERG) potassium channel (Q12809 whole entry, looked up): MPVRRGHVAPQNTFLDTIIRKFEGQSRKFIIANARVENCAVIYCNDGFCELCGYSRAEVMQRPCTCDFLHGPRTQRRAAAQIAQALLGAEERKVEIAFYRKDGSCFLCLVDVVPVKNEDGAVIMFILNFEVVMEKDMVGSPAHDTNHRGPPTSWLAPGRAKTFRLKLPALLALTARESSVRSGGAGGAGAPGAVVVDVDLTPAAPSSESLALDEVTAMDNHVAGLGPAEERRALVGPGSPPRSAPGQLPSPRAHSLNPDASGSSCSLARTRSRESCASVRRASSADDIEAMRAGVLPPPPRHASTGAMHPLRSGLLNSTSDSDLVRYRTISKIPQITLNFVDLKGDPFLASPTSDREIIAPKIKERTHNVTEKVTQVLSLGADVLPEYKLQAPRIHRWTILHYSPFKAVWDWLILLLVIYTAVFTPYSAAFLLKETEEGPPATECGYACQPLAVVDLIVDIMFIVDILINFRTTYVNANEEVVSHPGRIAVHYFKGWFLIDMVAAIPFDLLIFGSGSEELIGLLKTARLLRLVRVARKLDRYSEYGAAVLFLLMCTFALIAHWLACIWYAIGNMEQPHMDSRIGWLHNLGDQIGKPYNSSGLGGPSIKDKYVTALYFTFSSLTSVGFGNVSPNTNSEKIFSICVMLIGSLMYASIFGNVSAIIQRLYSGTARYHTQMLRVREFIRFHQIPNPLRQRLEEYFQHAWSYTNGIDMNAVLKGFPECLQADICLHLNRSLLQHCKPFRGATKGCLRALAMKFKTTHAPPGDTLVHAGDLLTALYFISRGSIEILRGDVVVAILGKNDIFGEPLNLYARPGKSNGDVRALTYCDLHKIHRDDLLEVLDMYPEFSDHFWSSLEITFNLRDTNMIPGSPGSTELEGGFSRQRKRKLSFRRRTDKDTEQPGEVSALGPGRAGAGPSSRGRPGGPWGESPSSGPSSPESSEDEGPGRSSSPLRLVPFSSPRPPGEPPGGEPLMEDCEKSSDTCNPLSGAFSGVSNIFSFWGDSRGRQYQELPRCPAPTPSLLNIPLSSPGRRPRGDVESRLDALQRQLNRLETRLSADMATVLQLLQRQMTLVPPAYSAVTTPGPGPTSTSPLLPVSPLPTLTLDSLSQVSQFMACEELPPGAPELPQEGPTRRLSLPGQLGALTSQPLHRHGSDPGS
As to `COc1cccc(-c2nn(-c3ccccc3)cc2CN(C)C(C)c2ccncn2)c1` (stereo not drawn), the “hERG current change (%, negative = inhibition) at 10uM” value is -15.6%.

As for `O=C(CCCC(=O)N1CCN(c2ccccc2F)CC1)c1ccccc1`, the “hERG current change (%, negative = inhibition) at 10uM” value was -10.7%.

With `Cc1ccccc1NC(=O)N1CCC(C(=O)c2ccc(F)cc2)CC1`, the “hERG current change (%, negative = inhibition) at 10uM” value was -16.3%.

Consider `Cc1ccc2nc(NCC(=O)O)nc(-c3ccccc3)c2c1`, for which the “hERG current change (%, negative = inhibition) at 10uM” value was found to be 4.48%.

With `O=C(CSc1nn(-c2ccc(F)cc2)c(=S)s1)NC(=O)NCc1ccco1`, the “hERG current change (%, negative = inhibition) at 10uM” value was 2.66%.

As for `CC(C)[N+]12CCC(CC1)C(C(O)(c1ccccc1)c1ccccc1)C2.[I-]` (stereo not drawn), the “hERG current change (%, negative = inhibition) at 10uM” value is 16.9%.

As to `COc1cc(CN2CCN(S(=O)(=O)c3ccc(F)cc3)CC2)cc(OC)c1OC.O=C(O)C(=O)O`, the “hERG current change (%, negative = inhibition) at 10uM” value is -5.89%.

For the compound `COc1ccc(/C=C/C(=O)Nc2cc(S(=O)(=O)N3CCOCC3)ccc2N2CCCC2)cc1OC`, the “hERG current change (%, negative = inhibition) at 10uM” value is -40.3%.

Turning to `O=C(CCCCCn1c(=S)[nH]c2ccc(N3CCOCC3)cc2c1=O)NC1CCN(Cc2ccccc2)CC1`, the “hERG current change (%, negative = inhibition) at 10uM” value was found to be -9.35%.

Consider `COCc1ccc(C(=O)N2CCCC(N(C)CCc3ccc(OC)c(OC)c3)C2)s1` (stereo not drawn), for which the “hERG current change (%, negative = inhibition) at 10uM” value is -62.4%.

For the compound `Cc1sc2ncnc(N3CCN(CCOc4ccc(Cl)cc4)CC3)c2c1C`, the “hERG current change (%, negative = inhibition) at 10uM” value is -9.02%.

`Cn1c(/C=C/c2ccc([N+](=O)[O-])o2)nc2ccccc2c1=O`: the “hERG current change (%, negative = inhibition) at 10uM” value is listed as -24.2%.

Turning to `O=C(c1ccccc1)c1cccn1CC(=O)N1CCCCCC1`, the “hERG current change (%, negative = inhibition) at 10uM” value came out at 5.2%.

For the compound `CC(C)(C)c1ccc(C(=O)NCC2CCCN2S(=O)(=O)c2ccccc2)cc1` (stereo not drawn), the “hERG current change (%, negative = inhibition) at 10uM” value came out at -6.28%.

In the case of `CN1CCN(c2ccccc2NC(=O)C(Cc2ccccc2)n2cccc2)CC1` (stereo not drawn), the “hERG current change (%, negative = inhibition) at 10uM” value is listed as -65.6%.

In the case of `Oc1ccc(C[C@@H]2CNCCN2CCc2cccc3ccccc23)cc1`, the “hERG current change (%, negative = inhibition) at 10uM” value is recorded as -64.5%.

In the case of `CCN(C(=O)c1nn(-c2ccc(OC)cc2)c(=O)c2c1c1ccccc1n2C)c1ccc(OC)cc1`, the “hERG current change (%, negative = inhibition) at 10uM” value is 18.3%.

In the case of `C/C(=N\N=c1/sc2ccccc2n1C)c1ccc(N2CCOCC2)cc1`, the “hERG current change (%, negative = inhibition) at 10uM” value is recorded as 18.9%.

As to `CCN(CC)CCn1c2c(c(SCC(=O)Nc3nc4ccccc4s3)nc1=O)CCCC2`, the “hERG current change (%, negative = inhibition) at 10uM” value was -60.2%.

Consider `C=CCn1c(SCC(=O)Nc2ccc(C(=O)OC(C)C)cc2)nnc1-c1cccs1`, for which the “hERG current change (%, negative = inhibition) at 10uM” value is 5.07%.

Take `Cc1ccsc1C1C(C#N)=C(N)OC2=C1C(=O)CC(C)(C)C2` (stereo not drawn): the “hERG current change (%, negative = inhibition) at 10uM” value is given as -6.69%.

`CCn1c(SC/C=C/c2ccccc2)nnc1-c1cccs1`: the “hERG current change (%, negative = inhibition) at 10uM” value is -66.3%.

With `CCCn1c(=N)c(C(=O)NCc2ccc3c(c2)OCO3)cc2c(=O)n3cccc(C)c3nc21`, the “hERG current change (%, negative = inhibition) at 10uM” value is -76.5%.

`CS(=O)(=O)N1N=C(c2cccs2)CC1c1ccccc1` (stereo not drawn): the “hERG current change (%, negative = inhibition) at 10uM” value is reported as -11.3%.

Consider `CCN(Cc1ccc(C#CCCO)cc1)CC1CCCN(CCc2cccc(OC)c2)C1` (stereo not drawn), for which the “hERG current change (%, negative = inhibition) at 10uM” value is -58.5%.

Regarding `Cc1cc2c(cc1S(=O)(=O)CCC(=O)Nc1cccc(C(F)(F)F)c1)OCC(=O)N2`, the “hERG current change (%, negative = inhibition) at 10uM” value was -54%.

`O=C(/C=C/c1ccc([N+](=O)[O-])cc1)NC1CC2CCC1C2` (stereo not drawn): the “hERG current change (%, negative = inhibition) at 10uM” value is -67.8%.

`Cc1ccc(NC(=O)CSc2nc3ccccc3c(=O)n2Cc2cccs2)cc1`: the “hERG current change (%, negative = inhibition) at 10uM” value is recorded as 7.4%.

For the compound `O=[N+]([O-])c1ccccc1S(=O)(=O)NCCSc1ccccc1`, the “hERG current change (%, negative = inhibition) at 10uM” value is on record as 4.87%.

Take `CN1CCN(CCCN2c3ccccc3Sc3ccc(C(F)(F)F)cc32)CC1.Cl`: the “hERG current change (%, negative = inhibition) at 10uM” value is reported as -30.4%.

On to `O=C(CSc1nc2ccccc2c(=O)n1Cc1ccc(C(=O)NC2CC2)cc1)NCc1ccco1`, for which the “hERG current change (%, negative = inhibition) at 10uM” value was -51.5%.

For `Fc1ccc2nc(Nc3nc4c(s3)CCCC4)sc2c1`, the “hERG current change (%, negative = inhibition) at 10uM” value was 3.62%.

As for `CCCCNc1ccc(S(N)(=O)=O)cc1[N+](=O)[O-]`, the “hERG current change (%, negative = inhibition) at 10uM” value amounted to -0.608%.

On to `CCN(CC)S(=O)(=O)c1cc(C(=O)O)ccc1Cl`, for which the “hERG current change (%, negative = inhibition) at 10uM” value is given as 11%.

As to `CC(C)Nc1nc(-c2ccccc2)nc(-n2ccnc2)n1`, the “hERG current change (%, negative = inhibition) at 10uM” value was -0.0673%.

For `CCOC(=O)C1C(c2ccc(Cl)cc2)NC(=S)NC1(O)C(F)(F)F` (stereo not drawn), the “hERG current change (%, negative = inhibition) at 10uM” value was 16.7%.

In the case of `CCOc1cc(C=C2C(=O)NC(=O)NC2=O)ccc1OS(=O)(=O)c1ccccc1`, the “hERG current change (%, negative = inhibition) at 10uM” value is -18%.

Regarding `CC1=C(C(=O)Nc2cc(C(=O)NCCC(C)C)ccc2C)SCCO1`, the “hERG current change (%, negative = inhibition) at 10uM” value is recorded as -52.4%.

For `CC1(OC(=O)CCc2ccccc2)C(=O)C=C2C=C3CCCN3C=C2C1=O` (stereo not drawn), the “hERG current change (%, negative = inhibition) at 10uM” value is -1.36%.

As for `O=C(O)C1CCCCC1C(=O)N1CCN(S(=O)(=O)c2ccc(F)cc2)CC1` (stereo not drawn), the “hERG current change (%, negative = inhibition) at 10uM” value is reported as 8.47%.

`CC(CNS(=O)(=O)c1ccc2c(c1)CC(=O)N2C)c1ccccc1` (stereo not drawn): the “hERG current change (%, negative = inhibition) at 10uM” value was -12.3%.

As for `CSC1=N/C(=C\c2c(F)cccc2Cl)C(=O)S1`, the “hERG current change (%, negative = inhibition) at 10uM” value was determined as -17.5%.

Turning to `N#Cc1cnn(-c2cccc(Cl)c2)c1N`, the “hERG current change (%, negative = inhibition) at 10uM” value is on record as 11.6%.

For the compound `O=[N+]([O-])/C=C/c1ccc2c(ccn2Cc2ccccc2)c1`, the “hERG current change (%, negative = inhibition) at 10uM” value was 15.8%.

Take `COc1ccccc1C(=O)NCC(c1ccco1)N1CCc2ccccc21` (stereo not drawn): the “hERG current change (%, negative = inhibition) at 10uM” value was -6.41%.
